M1 PAM – positive allosteric modulators of human M1 muscarinic receptor. P11229. CHO-K1 hM1, Fluo-8 calcium fluorescence, ACh EC20; 0% = ACh EC20, 100% = maximal ACh. activation, % at 3 µM. actives 0.088% (n = 360,000). AID 588819; in the data active means activation above about 19%, passing the limit was not always enough
Target sequence (P11229 whole entry, looked up): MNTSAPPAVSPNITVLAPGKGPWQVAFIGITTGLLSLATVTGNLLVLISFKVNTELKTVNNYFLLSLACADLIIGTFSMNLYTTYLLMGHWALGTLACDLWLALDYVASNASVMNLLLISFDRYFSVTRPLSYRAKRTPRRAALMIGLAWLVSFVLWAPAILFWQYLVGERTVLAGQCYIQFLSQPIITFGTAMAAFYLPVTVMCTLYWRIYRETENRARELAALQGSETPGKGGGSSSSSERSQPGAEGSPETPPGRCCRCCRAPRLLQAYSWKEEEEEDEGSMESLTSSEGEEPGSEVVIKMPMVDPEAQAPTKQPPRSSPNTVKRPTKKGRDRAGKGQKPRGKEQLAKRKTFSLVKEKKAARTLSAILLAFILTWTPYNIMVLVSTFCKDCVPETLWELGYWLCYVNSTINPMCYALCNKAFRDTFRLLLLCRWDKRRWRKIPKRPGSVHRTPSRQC
CHRM1 agonist – activates human CHRM1 receptor; AID 588814; actives 0.33% (n = 360,000); activation, % at 3 µM; CHO-K1 hM1, Fluo-8 calcium fluorescence, agonist mode; 0% DMSO, 100% acetylcholine EC100; P11229;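 active means activation above the run's mean compound activation plus 3 SD, cut at about 16% in these data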;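 further: peak over basal fluorescence ratio within a 140 s kinetic read after compound addition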
M1 ag parental – counter-screen for M1 agonists: effect in parental CHO-K1 cells | AID 602248 | actives 0.48% (n = 360,000) | activation, % at 3 µM | Fluo-8 calcium fluorescence; scaled to maximal ATP response, vehicle zero; in the data active means activation above about 15%;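 further: untransfected CHO-K1 host cells lacking M1 receptor as counterscreen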
CHO-K1 Ca antag – nonselective inhibitor or artifact in parental CHO-K1 cells | ATP-induced calcium, Fluo-8 fluorescence | inhibition, % at 3 µM | actives 0.6% (n = 360,000);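 active means inhibition above a per-plate cutoff, the plate's mean sample inhibition plus 3 SD, cut at about 24% in these data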;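 further: 0% = DMSO plus EC80 ATP and 100% = DMSO alone without ATP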
CHO-K1 Ca PAM – counter-screen for M1 PAMs: effect in parental CHO-K1 cells; ATP EC20, Fluo-8 calcium fluorescence; 0% at ATP EC20, 100% at ATP max; activation, % at 3 µM; actives 0.02% (n = 360,000);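 active means activation above the run cutoff, the mean activation of all test compounds plus 3 SD, cut at about 40% in these data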;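 further: peak over basal fluorescence ratio in a 140 s read after ATP addition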
M1 antag – blocks human M1 muscarinic receptor | CHO-K1 hM1, Fluo-8 calcium fluorescence, ACh EC80 antagonist | inhibition, % at 3 µM | actives 1.3% (n = 360,000);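 active means percent inhibition above its own plate's cutoff, namely the mean of that plate's compound wells plus 3 SD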;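 further: peak over basal fluorescence ratio during 140 s after agonist addition; 0% = ACh EC80 plus DMSO and 100% = DMSO alone without agonist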
* = called active by the depositor. This is a sample that favours compounds with a hit; in the whole collection about 2.4% have one here.

SMILES	M1 PAM	CHRM1 agonist	M1 ag parental	CHO-K1 Ca antag	CHO-K1 Ca PAM	M1 antag
Cc1cc(C)cc(NC(=O)Nc2ccc(-n3ccc(C(F)(F)F)n3)cc2)c1	-9.0	-0.7	3.1	14.5	-12.7	17.8
CCN(CC)c1ccc(C2C(C(=O)OC(C)C)C(=O)CC(C)(O)C2C(=O)OC(C)C)cc1 (stereo not given)	-9.2	-0.9	3.2	6.8	5.0	29.9*
COc1ccc(S(N)(=O)=O)cc1C(=O)OCC(=O)N1c2ccccc2NC(=O)C1(C)C	12.6	1.6	-0.1	-5.3	-6.3	-10.6
Cc1cc(C)cc(OCC(=O)Nc2ccc(N3CCN(C(=O)c4ccco4)CC3)cc2)c1	-22.9	-1.1	12.7	-2.4	-7.8	32.9*
COc1cc(C(=O)NCc2cccnc2)ccc1OCC(=O)Nc1cccc(C(F)(F)F)c1	-6.4	1.0	16.6*	7.8	-14.9	7.2
C[C@H](CO)N1C[C@H](C)[C@@H](CN(C)C(=O)Nc2ccc(C(F)(F)F)cc2)Oc2c(NC(=O)Nc3ccc(C(F)(F)F)cc3)cccc2C1=O	3.4	0.4	3.4	-10.3	20.9	-0.9
Cc1cccc(C(=O)OCC(=O)c2ccc3c(c2)NC(=O)CO3)c1	-11.8	2.4	7.4	-8.0	7.2	4.1
Cc1ccc(S(=O)(=O)NCCCNc2ccc([N+](=O)[O-])cc2)cc1	-13.3	-4.9	20.6*	18.0	-0.6	16.1
CS(=O)(=O)c1ccc(C(=O)Nc2ccc(N3CCCC3)cc2)c(Cl)c1	7.9	-11.9	0.1	-3.0	0.4	0.3
COc1ccc(NC(=S)N(CCCN2CCCCCC2)Cc2cccs2)cc1	6.2	-5.5	0.0	-5.8	-4.3	-8.6
CN(C)c1nc(-c2ccccc2)nnc1C(F)(F)F	5.9	-6.3	0.1	-0.5	17.2	-19.4
O=C(c1ccc(S(=O)(=O)N2CCc3ccccc3C2)cc1)N1CCCCC1	2.9	-1.3	2.2	12.6	-3.4	-0.2
Cc1ccc(OCCn2cc(/C(N)=N/O)c3ccccc32)cc1C	1.8	-2.2	-0.2	28.3*	-9.1	8.9
O=C(COC(=O)Cc1ccsc1)NC(c1ccccc1)c1ccccc1	-0.3	-6.8	0.1	15.9	-7.4	-3.4
CCOc1ccc(-c2cc(C(=O)N3CCN(c4ccccn4)CC3)c3ccccc3n2)cc1	-8.8	-3.7	0.8	-6.2	-5.4	9.9
CC1=C([N+](=O)[O-])C(c2ccccc2Cl)NC(=O)N1C (stereo not given)	9.2	1.0	17.1*	-10.4	23.4	-9.8
Cn1c(CN2CCN(c3cccc(Cl)c3)CC2)nc2ccccc21	-14.8	-6.5	0.5	0.9	-3.4	26.1*
COc1ccc(CN2CCC(Oc3ccc(C(=O)NCc4ccccn4)cc3)CC2)c(F)c1	-23.2	-2.4	4.7	-5.7	10.5	71.5*
COc1ccc(OCCn2cc(/C(N)=N/O)c3ccccc32)cc1	-0.1	-1.2	2.4	-14.4	13.2	5.5
COC(=O)c1ccc(NC(=O)CCN2CCOCC2)cc1	15.2	-1.0	0.3	-9.8	24.0	-21.9
CCc1noc(C)c1C(=O)N1CCN(S(=O)(=O)c2ccc(Br)cc2Cl)CC1	5.6	-1.9	0.5	7.7	-27.1	-8.9
O=S(=O)(NC1CCN(Cc2ccccc2)CC1)c1ccc(Cl)cc1	-24.2	-7.2	3.7	-12.7	12.9	51.9*
Cc1ccccc1NC(=O)C1CCCN(c2nnc(N3CCCC3=O)s2)C1 (stereo not given)	-1.1	-3.7	-0.5	25.7*	-12.2	-0.7
Cc1noc(C)c1-c1ccc(C(=O)Nc2cccc(C(F)(F)F)c2)c2occc12	-2.4	-6.8	0.3	-21.1	24.7	0.1
CCN(CC(=O)Nc1ccc(OC)cc1)C(=O)Cc1ccsc1	27.2*	1.3	-0.2	-17.3	11.8	-25.4
SMILES	M1 PAM	CHRM1 agonist	M1 ag parental	CHO-K1 Ca antag	CHO-K1 Ca PAM	M1 antag
COC(=O)c1ccc(/C=N/NC(=O)c2ccc3nc[nH]c3c2)cc1	-5.8	0.1	2.6	-5.3	-1.5	15.1
COC(C[C@H](O)[C@@H](C)[C@@H](O)COCc1ccccc1)OC	4.2	0.6	0.7	-5.8	13.6	-1.6
Cn1c(=O)[nH]c(=O)c2c1nc(SCC(=O)O)n2CCOc1ccccc1	-26.0	-8.8	1.8	-5.9	-1.4	54.7*
Cc1ccn2c(NCc3ccccc3)c(-c3cccc(SC4CCCCC4)c3)nc2c1	-10.0	-7.1	0.5	-20.1	7.7	10.4
Clc1cccc(Cl)c1C[n+]1ccc2ccccc2c1	-16.7	-11.5	0.5	1.5	-8.8	31.4*
CN(CC(=O)Nc1ccc(F)cc1)C(=O)CSc1ccc2c(c1)OCCO2	5.0	-2.2	0.4	-6.8	8.5	-3.3
Cc1ccc(NC(=O)C2CCN(S(=O)(=O)c3cc([N+](=O)[O-])ccc3Cl)CC2)nc1	-19.4	-1.5	14.5	16.5	-14.6	41.6*
CCc1cc2c(COC(=O)c3cccc(S(C)(=O)=O)c3)cc(=O)oc2cc1O	-6.1	-5.6	9.7	-2.1	9.8	9.3
CCOC(=O)N1CCC(NCCNC(=O)c2ccccc2)CC1	-13.6	52.5*	0.6	0.4	8.7	47.5*
Cc1scc2c1N(C(=O)CN1CCN(C)CC1)c1ccccc1NC2=O	-25.7	-6.2	0.4	-6.2	15.3	98.0*
CCOC(=O)C1CCCN(Cc2ccc(OCC)cc2)C1 (stereo not given)	-9.2	30.9*	4.0	-5.3	18.8	2.5
CN1CCC(n2[nH]c(-c3ccccc3)c(Cc3ccccc3)c2=O)CC1	-30.2	-8.4	2.0	-11.9	8.6	100.0*
O=C(Nc1ccc2c(c1)OCO2)Nc1ccc(F)cc1F	1.7	-0.2	1.2	20.4	-28.4	4.0
Cc1cc(OCc2cn3cccnc3n2)ccc1Cl	5.2	-3.6	-0.6	10.8	-9.5	-6.5
COc1ccc(C2=NS(=O)(=O)N(C)C(C(=O)N3CCC(C(N)=O)CC3)=C2)cc1	4.7	-1.6	-0.2	0.8	0.6	-2.2
O=[N+]([O-])c1cc([N+](=O)[O-])c(Oc2cccc3ccccc23)cc1NN1CCCCC1	29.6*	9.7	-0.1	-15.6	3.4	-9.2
COc1ccc(OC)c(NS(=O)(=O)c2ccc(-c3coc(C)n3)cc2)c1	0.5	1.1	2.7	-4.2	12.4	9.7
O=C1c2ccccc2-c2onc3ccc(NCc4ccco4)c1c23	-13.3	36.4*	18.6*	44.6*	-9.5	43.6*
